This is an account of results in PubChem BioAssay (NCATS).

“And” between values parts separate entries of the source, which are not always exact repeats. Identical values can stand only once. A number with no mark means an inactive call. Inconclusive results are not listed. The source holds several records for some structures; these can differ, active in one and inactive in another. The source made the active and inactive calls. Unless noted, the call rests on the fitted dose curve; in most records, active means well fitted curve in the direction sought with a large enough effect; inconclusive means small, poorly fitted or top-dose-only effect, or another doubt; inactive means no such curve, though single readings can be large; an effect the other way counts as inactive or inconclusive. Where only a bound is given, the exact number is not on record here.

Assay [1] in a line: Cell Viability - BJ (AID 421; calls by dose curve;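 further: potency means the concentration at half of the fitted maximal effect; cells exposed to compound for 40 hours at 37 °C before readout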). The note with it: BJ fibroblast viability, qHTS. In outline: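 Normal human BJ foreskin fibroblasts, 1500/well in complete medium, treated 40 hr at 37 °C. Cellular ATP by CellTiter-Glo luminescence; normalized to DMSO and 100 uM tamoxifen, AC50 from Hill fit.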
On the technique in general: In qHTS, concentration-response curves come from the screen itself.

The nature of assay [2]: Cell Viability - MRC5 (AID 434; calls by dose curve;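 further: potency means the concentration at half of the fitted maximal effect; potency reflects cytotoxicity seen as loss of intracellular ATP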). The note with it: MRC5 lung fibroblast viability, qHTS. In outline:
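Decrease in intracellular ATP, quantified by luciferase light output, reflects compound toxicity toward MRC5 cells exposed for 40 hr in complete culture medium. Concentration-response curves, scaled between DMSO and 100 uM tamoxifen, gave AC50 values.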

Assay [3] can be described thus: Cell Viability - SK-N-SH (AID 435; calls by dose curve;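 further: potency means the concentration at half of the fitted maximal effect; compound exposure lasted 40 h at 37 °C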). The following applies: SK-N-SH neuroblastoma cell viability qHTS. In outline: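 CellTiter-Glo ATP luminescence, 20 min RT read; cells pre-plated 5 hr, compound 40 hr at 37 °C, 1500 cells/well, complete medium. Normalized DMSO = 0, 100 uM tamoxifen = 100% inhibition; Hill-fit AC50.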
Assay [4] is described as follows: Cell Viability - Renal Proximal Tubule (AID 545). Further: nearly all actives have a fitted effect of over 40% in size. Further: potency means the concentration at half of the fitted maximal effect.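 On activity change, negative = cytotoxicity: 0% = DMSO only and -100% = 100 µM tamoxifen.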 The following applies: renal proximal tubule cells viability; activity change, negative = cytotoxicity: at 91.7 µM (top of the series) unless noted. In a few lines: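 Rat kidney proximal tubule cells, freshly isolated; 1000 cells/well, 5 hr settle, compound 40 hr 37 °C. CellTiter-Glo 20 min RT, luminescence read. AC50 by standard Hill fit.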

Assay [5] is described as follows: Cell Viability - Mesenchymal (AID 546).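 Further: cells exposed to compound for 40 hours before reading.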 Further: potency means the concentration at half of the fitted maximal effect.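 On activity change, negative = cytotoxicity: 0% = DMSO only and -100% = 100 µM tamoxifen.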 The following applies: mesenchymal cells viability, qHTS; activity change, negative = cytotoxicity: at 91.7 µM (top of the series). In a few lines: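 In this qHTS cytotoxicity format, glomerulus-derived human mesenchymal kidney cells received compound for 40 hr, then luciferase-based ATP quantitation. Concentration-response data were fitted with the Hill equation.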

A short description of assay [6]: Cellular Toxicity (caspase-3) Renal Proximal Tubule (AID 667).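 Further: cells exposed to compound for 16 hours at 37 °C before detection; 0% = DMSO basal and 100% = 10 µM staurosporine.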 The note with it: renal proximal tubule cells; at 91.7 µM (top of the series) unless noted. In outline:
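Luminescent caspase 3/7 signal from peptide-aminoluciferin cleavage measures apoptosis in freshly isolated rat kidney proximal tubule cells after 16 h compound exposure. Concentration-response data are normalized to DMSO and 10 uM staurosporine, and AC50 values come from Hill equation fits.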

Assay [7] can be described thus: MultiTox-Fluor Cytotoxicity Assay - LYMP1-002 - Live Cells (AID 955). Further: potency means the concentration at half of the fitted maximal effect. The following applies: LYMP1-002 lymphoblastoid live-cell protease fluorescence viability; series mostly up to 46.1 µM. In outline:
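After 16 h compound exposure at 37 C, live LYMP1-002 lymphoblastoid cells (2500/well) were quantified by cleavage of cell-permeant GF-AFC substrate, read at 405/510 nm after 60 min. Concentration-response fitted with Hill equation for AC50.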

Assay [8] can be described thus: MultiTox-Fluor Cytotoxicity Assay - LYMP1-003 - Live Cells (AID 962). Further: potency means the concentration at half of the fitted maximal effect. The note with it: LYMP1-003 lymphoblastoid cells, MultiTox-Fluor live-cell protease fluorescence; series mostly up to 92.2 µM. In a few lines: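 Live-cell protease activity (GF-AFC substrate, 405/510 nm, 60 min at room temperature) after 16 h, 37 C compound exposure of human lymphoblastoid LYMP1-003 cells; concentration-response fitted to the Hill equation for AC50.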

The nature of assay [9]: Cell Viability - LYMP2-008 (AID 980). Further: nearly all actives have a fitted effect of over 60% in size. Further: potency means the concentration at half of the fitted maximal effect. On activity change, negative = cytotoxicity: on the % scale 0 is the no-effect control and ±100 the full control effect. The note with it: LYMP2-008 lymphoblastoid cell viability, qHTS; series mostly up to 92.2 µM. In a few lines: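 Cytotoxicity determined from ATP-dependent luciferase luminescence (CellTiter-Glo) following 24 h compound exposure of human lymphoblastoid LYMP2-008 cells at 37 C. Concentration-response data fitted to the Hill equation to give AC50.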

The nature of assay [10]: qHTS assay for environmental chemicals that activate the Aryl hydrocarbon Receptor (AhR) signaling pathway (AID 651777). Further: % of control where 0% means no effect; nearly all actives have a fitted effect of over 15% in size. The note with it: 1A2-DRE human hepatoma cells, luciferase, 24 h; activation: hits give high values. In a few lines:
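Following a 24 hr incubation with test chemicals at 37 C and 5% CO2, 1A2-DRE human hepatoma cells received One-Glo reagent; after 30 min at room temperature, luciferase output reflected CYP1A2 induction via AhR.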

Assay [11] in a line: qHTS assay for small molecule agonists of the antioxidant response element (ARE) signaling pathway measured by Nrf2-dependant transcriptional activity - cell viability counter screen (AID 720653; active means well fitted curve in the direction sought with a large enough effect in the repeat runs; an effect the other way counts as inactive or inconclusive; further: potency means the concentration at half of the fitted maximal effect; on max response: on the % scale 0 is the no-effect control and ±100 the full control effect). The note with it: ARE-bla HepG2 viability, CellTiter-Glo ATP luminescence, 16 h; max response: hits give low values. In a few lines:
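ARE-bla HepG2 cells (2,000/well) rested 5 hrs at 37C/5% CO2, then exposed to compounds in DMSO for 16 hrs. Viability was read in the same wells as intracellular ATP by luminescence, 30 min at room temperature after reagent addition.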

The nature of assay [12]: Cell Viability - Hek293 (AID 427;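 active means compounds whose dose-response curve shows a full or clear partial loss of cell viability, called from curve shape rather than a numeric limit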;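 further: potency means the concentration at half of the fitted maximal effect; cells exposed to compound for 40 hours at 37 °C before reading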). The note with it: qHTS. In a few lines: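 HEK293 cells in complete medium were exposed to compound for 40 hr at 37 °C, then cellular ATP was read by CellTiter-Glo luminescence. Data were normalized to DMSO (basal) and 100 uM tamoxifen (100% inhibition), and AC50 came from Hill fits.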
A short description of assay [13]: Cell Viability - N2a (AID 540). Further: nearly all actives have a fitted effect of over 45% in size. Further: potency means the concentration at half of the fitted maximal effect.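 On activity change, negative = cytotoxicity: plate controls were DMSO alone for no effect and tamoxifen control for full effect.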 The note with it: N2a mouse neuroblastoma cell viability; activity change, negative = cytotoxicity: at 92.2 µM (top of the series). In a few lines: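 CellTiter-Glo ATP luminescence, read 20 min after reagent at room temperature, reported viability following 40 h compound treatment at 37 °C. N2a mouse neuroblastoma cells seeded 1500/well; Hill equation gave AC50.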

Assay [14] can be described thus: Cell Viability - NIH 3T3 (AID 541). Further: nearly all actives have a fitted effect of over 25% in size. Further: potency means the concentration at half of the fitted maximal effect.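 On activity change, negative = cytotoxicity: plate controls were DMSO alone for no effect and tamoxifen positive control for full effect.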 The note with it: NIH 3T3 cell viability, qHTS; activity change, negative = cytotoxicity: at 92.2 µM (top of the series). In a few lines: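 Intracellular ATP (CellTiter-Glo luminescence, 20 min at room temperature) measured after 40 hr compound exposure at 37 °C of 1000 NIH 3T3 mouse fibroblasts/well in complete medium; AC50 derived by Hill-equation modelling of qHTS concentration-response curves.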

Assay [15] addresses Alpha-galactosidase (Coffea arabica) (UniProt Q42656). As to the kind of experiment: Counterscreen for Glucocerebrosidase Inhibitors: qHTS Assay for Coffee Bean alpha-Galactosidase at pH 4.5 (AID 957).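 Further: plate controls were enzyme alone for no effect and no enzyme for full effect.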 The following applies: purified coffee bean alpha-galactosidase, fluorogenic substrate; series mostly up to 76.9 µM. In outline: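 Fluorogenic qHTS at pH 4.5 (citrate buffer with Tween-20): 2 nM enzyme, 80 uM 4-MU-alpha-galactoside substrate, compound titrated 0.7 nM to 77 uM, 20 min room temperature. Glycine/NaOH stop; 4-MU read Ex 365/Em 440; Hill-equation AC50 against no-enzyme and enzyme controls.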
For orientation: Counterscreens check selectivity or assay interference.

Assay [16] has the same target. As to the kind of experiment: Counterscreen for Glucocerebrosidase Inhibitors: qHTS Assay for Coffee Bean alpha-Galactosidase at pH 5.9 (AID 998).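 Further: plate controls were uninhibited enzyme for no effect and no-enzyme basal signal for full effect.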 The note with it: coffee bean alpha-galactosidase enzyme assay; series mostly up to 76.9 µM. In a few lines: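 In 50 mM citric acid pH 5.9 with 0.005% Tween-20, coffee bean enzyme hydrolyses 80 uM 4-MU alpha-D-galactopyranoside over 20 min at RT. Activity is normalized to controls; AC50 comes from Hill-modelled concentration-response data.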

Sequence of Alpha-galactosidase (Coffea arabica) (Q42656 whole entry, looked up): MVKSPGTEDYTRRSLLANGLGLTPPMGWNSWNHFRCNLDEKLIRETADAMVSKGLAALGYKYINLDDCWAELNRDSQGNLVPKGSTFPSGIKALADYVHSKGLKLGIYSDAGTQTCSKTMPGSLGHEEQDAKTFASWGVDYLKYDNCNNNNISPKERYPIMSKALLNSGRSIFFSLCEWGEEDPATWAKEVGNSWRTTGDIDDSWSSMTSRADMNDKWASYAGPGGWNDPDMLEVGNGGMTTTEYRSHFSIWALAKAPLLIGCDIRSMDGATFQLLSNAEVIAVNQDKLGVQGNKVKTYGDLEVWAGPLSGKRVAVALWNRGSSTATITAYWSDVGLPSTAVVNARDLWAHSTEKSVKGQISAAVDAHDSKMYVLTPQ

Turning to `COP(=O)(OC)O/C(=C\Cl)c1cc(Cl)c(Cl)cc1Cl`, the Potency in assay [1] was greater than 92 µM; in assay [2], greater than 92 µM; in [3] it was 33.5 µM (active). Besides, the Potency result in assay [4], in assay [5], in assay [7], in assay [8] and in [9] was “inactive” throughout. For the same compound, the caspase-3 activation in [6] was 2.58% [at 91.7 µM, primary cells freshly taken from rat, solvent-only wells 0%, staurosporine 100%]. Also, in assay [10], the activation is 0.406%. The max response in assay [11] is -14.8%.

As for `FC(F)(F)c1ccc(Cl)cc1`, the Potency in assay [1], in [12], in assay [2] and in assay [3] was greater than 92 µM each time. In addition, the activity change, negative = cytotoxicity in assay [13] was 6.85%. The Potency result in assay [14], in [4], in assay [5], in assay [7], in assay [8] and in assay [9] was “inactive” in each case. Further, the caspase-3 activation in assay [6] was 5.86% [at 91.7 µM, primary cells freshly taken from rat, solvent-only wells 0%, staurosporine 100%]. Further, the activation in assay [10] was 0.0226% and 0.781%. Also, the max response in assay [11] was 7.1% and -8.38%.

For the compound `O=[N+]([O-])c1ccccc1Cl`, the Potency in assay [1], in [12], in assay [2] and in assay [3] was greater than 92 µM in each case. Besides, in assay [10], the activation was -0.478% and -0.511%. Besides, the max response in assay [11] was 10.4% and -3.52%.

On to `ClC1=C(Cl)C2(Cl)C3C(Cl)C(Cl)CC3C1(Cl)C2(Cl)Cl` (configuration not stated), for which, in [12], the Potency is 72.7 µM (active). The activity change, negative = cytotoxicity in assay [13] is -82.9% (active). Further, the Potency entry in assay [14], in [5], in assay [7], in [8] and in assay [9] was “inactive” throughout. Further, the caspase-3 activation in assay [6] is 19%. For the same compound, in assay [11], the max response was -13.1%.

As for `N#CSCSC#N`, the Potency in assay [1] is 14.4 µM (active); in [12], 34.5 µM (active); in [2], 41.4 µM (active); in [3], 14 µM (active); in [13], 25.1 µM (active); in [14], 10 µM (active). The Potency in assay [4] is 5.01 µM (active); in assay [5], 12.6 µM (active); in assay [7], 15.8 µM (active); in assay [8] it was 39.8 µM (active); in [9] it was 7.94 µM (active); in assay [11], 44.7 µM (active) and 39.8 µM (active). For the same compound, the caspase-3 activation in assay [6] is -11.6%. For the same compound, the activation in assay [10] was 3.48% and -14.5%.

As to `O=[N+]([O-])c1cc(C(F)(F)F)cc([N+](=O)[O-])c1Cl`, the Potency is greater than 92 µM in assay [1]; greater than 92 µM in [12]; greater than 92 µM in assay [2]; greater than 92 µM in [3]; 39.8 µM (active) in assay [9]. Further, the activity change, negative = cytotoxicity in [14] is -150% (active). Moreover, the Potency entry in [4], in assay [5], in [7] and in assay [8] was “inactive” each time. Besides, the caspase-3 activation in assay [6] was 6.02% [at 91.7 µM, primary cells freshly taken from rat, solvent-only wells 0%, staurosporine 100%]. For the same compound, in assay [10], the activation is 0.493%. Moreover, the max response in assay [11] is 4.67%.

Regarding `O=C1C2(Cl)C3(Cl)C4(Cl)C(Cl)(Cl)C5(Cl)C3(Cl)C1(Cl)C5(Cl)C24Cl` (configuration not stated), the Potency in assay [1] was 26.8 µM (active) and 61.3 µM (active); in [12] it was 30.2 µM (active) and 47.2 µM (active); in assay [2], 39.7 µM (active) and 48.6 µM (active); in assay [3], 33.3 µM (active) and 51.3 µM (active); in [13], 31.6 µM (active) and 39.8 µM (active); in assay [4], 31.6 µM (active). Also, the Potency in assay [5] was 31.6 µM (active); in assay [7], 31.6 µM (active); in [8], 39.8 µM (active) and 50.1 µM (active); in assay [9], 50.1 µM (active); in assay [11] it was 50.1 µM (active). In addition, the activity change, negative = cytotoxicity in [14] was -136% (active) and -122% (active); in assay [4], -88.2% (active); in assay [5], -92.3% (active). For the same compound, the caspase-3 activation in assay [6] was -3.9%. Further, the activation in assay [10] was 0.0088% and 4.7%. In [11], the max response is 5.47%.

Consider `C#CCO`, for which the Potency in assay [1], in [12], in assay [2] and in assay [3] was greater than 92 µM in each case. Also, in [13], the activity change, negative = cytotoxicity was -2.19%. The Potency entry in [14], in assay [4], in [5], in assay [7], in assay [8] and in assay [9] was “inactive” each time. Moreover, the caspase-3 activation in assay [6] was -11.4% [at 91.7 µM, primary cells freshly taken from rat, solvent-only wells 0%, staurosporine 100%]. Besides, the activation in assay [10] is 1.07%. In addition, in [11], the max response was -2.39%.

With `Oc1c(Cl)cc(Cl)cc1Cl`, the Potency in [1], in assay [12], in assay [2] and in [3] was greater than 92 µM each time. Moreover, the activation in assay [10] is 0.15% and 1.58%. In addition, the max response in [11] was -6.96% and -8.43%.

Consider `Oc1cc2c(cc1O)[C@H]1c3ccccc3CN[C@@H]1CC2`, for which the compound was classed as inactive in assay [15] and in assay [16].

Turning to `O=C(CCl)c1ccccc1`, the Potency in [1] was 39.2 µM (active); in [3], 15.4 µM (active); in [14], 15.8 µM (active); in assay [7], 31.6 µM (active); in assay [8], 39.8 µM (active); in assay [9], 12.6 µM (active). Besides, the activity change, negative = cytotoxicity in assay [13] was -113% (active); in assay [5], -109% (active). Besides, the caspase-3 activation in [6] is -4.24%. For the same compound, the activation in assay [10] was -0.199% and 2.38%. For the same compound, in assay [11], the max response is -32.5% and -9.07%.
